# Screening data from PubChem BioAssay.
# S-ASM inh: Inhibitors of Secretory Acid Sphingomyelinase (S-ASM): qHTS; AID 504937, 2011; placental ASM, HMU-PC fluorogenic substrate, 60 min; Potency, µM (doses to about 57.5 µM), without a hit: top-dose activity change, negative = inhibition, hits mostly inhibitors; actives 0.006% (n = 340,000); Sphingomyelin phosphodiesterase (Homo sapiens), P17405; further: potency means the concentration at half of the fitted maximal effect
# Target sequence (P17405 47-631 limits assumed): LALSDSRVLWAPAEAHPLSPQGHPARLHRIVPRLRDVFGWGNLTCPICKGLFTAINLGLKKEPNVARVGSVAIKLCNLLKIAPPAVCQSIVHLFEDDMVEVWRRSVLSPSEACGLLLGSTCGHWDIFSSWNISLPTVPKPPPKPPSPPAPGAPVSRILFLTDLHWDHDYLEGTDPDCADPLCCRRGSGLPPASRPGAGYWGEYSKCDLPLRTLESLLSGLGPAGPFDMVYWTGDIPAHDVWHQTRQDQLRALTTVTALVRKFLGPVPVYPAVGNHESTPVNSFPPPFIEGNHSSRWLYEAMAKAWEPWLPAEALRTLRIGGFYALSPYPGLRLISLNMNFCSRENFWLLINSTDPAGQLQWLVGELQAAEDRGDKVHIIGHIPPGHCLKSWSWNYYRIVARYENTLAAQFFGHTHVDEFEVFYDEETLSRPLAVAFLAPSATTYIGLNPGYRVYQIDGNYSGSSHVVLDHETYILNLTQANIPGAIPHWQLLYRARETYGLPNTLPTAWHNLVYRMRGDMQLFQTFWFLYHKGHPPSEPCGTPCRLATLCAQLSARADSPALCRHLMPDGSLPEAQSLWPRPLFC
#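 Human placenta-derived ASM enzyme was preincubated with compound for 10 minutes at room temperature, then given fluorogenic substrate HMU-PC0 (9 uM final) for 60 minutes at 37 °C; a pH 10 stop preceded fluorescence reading at Ex 386/Em 447 nm.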
# TGFb inhibitor: qHTS for Inhibitors of TGF-b; HepG2 CAGA-GFP TGF-b/SMAD3 reporter, GFP fluorescence, 18 h; TGF-beta stimulated, 500 pg/mL final; Potency, µM (series often up to 46.1 µM), inactives show top-dose activity, negative = inhibition, hits mostly inhibitors; actives 1.2% (n = 410,000); AID 588855, 2011; further: potency means the concentration at half of the fitted maximal effect; on the % scale 0 is the no-effect control and ±100 the full control effect; nearly all actives have a fitted effect of over 65% in size
#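 GFP signal (ex488/em500-530) from TGF-beta-stimulated HEPG2 CAGA-GFP cells, 500 pg/mL final, 18 h at 37 degrees C in DMEM plus 1% FBS, normalized to unstimulated and DMSO-stimulated controls.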
# TDP1 cell CPT: qHTS for Inhibitors of human tyrosyl-DNA phosphodiesterase 1 (TDP1): qHTS in cells in presence of CPT; AID 686979, 2013; chicken DT40 Tdp1-/-;hTDP1 cells + 20 nM CPT, ATP luminescence, 48 h; Potency, µM (highest dose often 46.2 µM), for inactives: at the top dose activity change, negative = growth inhibition, actives largely listed as inhibitors; actives 12% (n = 420,000); further: potency means the concentration at half of the fitted maximal effect; on the % scale 0 is the no-effect control and ±100 the full control effect; nearly all actives have a fitted effect of over 55% in size
#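 Chicken DT40 Tdp1-/- cells complemented with human TDP1, 400 cells/well, exposed to compounds plus 20 nM camptothecin for at least 48 h at 37 C; viability read as ATP content by CellTiter-Glo luminescence.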
# IL1B secr inh: qHTS for Inhibitors of Inflammasome Signaling: IL-1-beta AlphaLISA Primary Screen; activity change, % at 57.5 µM; THP-1 LPS/ATP IL-1B secretion, AlphaLISA, 16 h; active compounds read low; AID 743279, 2014; actives 4.7% (n = 360,000); in the data active means activity change below about -50%; inconclusive means mostly about -30% to -49%; further: on the % scale 0 is the no-effect control and ±100 the full control effect
#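 THP-1 cells pretreated 1 hr with compounds (up to 57.5 uM final), then stimulated with LPS (250 ng/mL final) plus ATP (1.25 mM final); secreted IL-1B measured by AlphaLISA after 16 hr, decreased signal indicating inhibition.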
# TDP1 cell noCPT: qHTS for Inhibitors of human tyrosyl-DNA phosphodiesterase 1 (TDP1): qHTS in cells in absence of CPT. actives 15% (n = 420,000). DT40 Tdp1-/- hTDP1 cells, no CPT, ATP luminescence, 48 h. Potency, µM (titrated, usually from 46.2 µM), for the others: top-dose activity change, negative = growth inhibition, usual class: inhibitors. AID 686978, 2013; further: potency means the concentration at half of the fitted maximal effect; on the % scale 0 is the no-effect control and ±100 the full control effect; nearly all actives have a fitted effect of over 55% in size
#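 Chicken DT40 Tdp1-/- cells complemented with human TDP1, screened without camptothecin (DMSO vehicle only), 400 cells/well. Compounds pin-transferred, cells incubated at 37 °C for at least 48 hr. Growth read as ATP-dependent luminescence (CellTiter-Glo, 30 min at RT).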
# HepG2 tox: qHTS for Inhibitors of TGF-b: Cytotox Counterscreen; AID 588856, 2011; Potency, µM (highest dose often 46.1 µM), for the others: at the top dose activity change, negative = cytotoxicity, actives largely listed as cytotoxic; HepG2 CAGA-GFP viability, ATP luminescence, 18 h; actives 0.76% (n = 410,000); further: potency means the concentration at half of the fitted maximal effect
#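 HepG2 CAGA-GFP cells (1000/well, DMEM with 1% FBS) received compound, then TGF-beta at 500 pg/mL final, and were incubated 18 hours at 37 degrees C. Viability was read by CellTiter-Glo luminescence. Media-only wells were set as complete cell-killing and DMSO as no toxicity.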
# * = called active by the depositor; i = inactive; ? = inconclusive; nt = no result shown; ! = not confirmed by another sample; [ ] = another dose, or the depositor's remark. Shown are actives, neighbours in structure and some others; about 19% of the full set was active somewhere. Unless noted, the call rests on the fitted dose curve; in most records, active means well fitted curve in the direction sought with a large enough effect; inconclusive means small, poorly fitted or top-dose-only effect, or another doubt; inactive means no such curve, though single readings can be large; an effect the other way counts as inactive or inconclusive.
SMILES,S-ASM inh,TGFb inhibitor,TDP1 cell CPT,IL1B secr inh,TDP1 cell noCPT,HepG2 tox
CCCn1c(=O)c2ccccc2n2c(SCC(=O)c3cc(C)n(CCOC)c3C)nnc12,-0.3%,2.4%,-4.1%,10.6,-28.6%,0.8%
Cc1ccc(/C([O-])=C(/C(=S)NCc2ccccc2)[n+]2ccccc2)cc1[N+](=O)[O-],-3.2%,3.6%,-23.5%,-23.7,?,-1.5%
COc1cccc(NC(=O)COc2ccc(C(=S)N3CCN(C)CC3)cc2OC)c1,-3.4%,-26.4%,?,15.4,?,-31.7%
N#C/C(=C\c1ccc(N2CCOCC2)o1)C(=O)Nc1ccc(O)cc1,-15.3%,112.9%,?,-55.3*,29.1µM*,-7.0%
S=C(NCc1ccccc1Cl)Nc1ccccc1Cl,-0.3%,-20.1%,1.7%,0.0,-0.3%,-16.7%
CC(C)C[C@@H](CN1CCCC1CN1C(=S)NC[C@@H]1Cc1ccc(O)cc1)N1C[C@H](Cc2ccccc2)N(CC2CCCCC2)C1=S (stereo partly drawn),-16.3%,?,?,-22.3,?,-34.3%
CCc1ccccc1NC(=O)CN1CCCN(Cc2cc(C)ccc2C)S1(=O)=O,nt,17.8µM*,14.6µM*,nt,16.4µM*,-35.0%
CC1CC(C)CN(C(=O)CNC(=O)c2ccc3ccccc3c2)C1 (stereo not drawn),-0.6%,-1.6%,-25.3%,-14.8,?,-11.5%
COc1ccc(N2C(=O)NC(NS(=O)(=O)c3ccc(NC(C)=O)cc3)(C(F)(F)F)C2=O)cc1 (stereo not drawn),-1.3%,3.4%,-15.0%,i,1.7%,-0.6%
COC(=O)C[C@H]1CC[C@H](NC(=O)Nc2ccccc2F)[C@@H](CO)O1,nt,nt,23.1µM*,-7.8,23.1µM*,nt
COc1ccc(NS(=O)(=O)c2ccc(C)c(C(=O)N3CCC3)c2)cc1,0.5%,-13.3%,?,6.1,-20.8%,0.0%
O=C(NCC1Cc2cccc(-c3cccnc3)c2O1)c1ccc2cc[nH]c2c1 (stereo not drawn),nt,nt,2.91µM*,nt,25.9µM*,nt
CCN(CC)C(=O)C1=C(C)N(CCC2=CCCCC2)C(=O)C(CC(=O)NCCCN(C)C)C1 (stereo not drawn),nt,7.1%,-3.2%,33.8,-2.1%,5.6%
Cc1cc(C)c(NC(=O)CN(C)CC(=O)Nc2cccc(S(=O)(=O)N(C)c3ccccc3)c2)c(C)c1,-8.0%,?,?,?,23.1µM*,-3.0%
COc1ccc(OCCOC(=O)c2cc(S(=O)(=O)N3CCOCC3)c(Cl)cc2Cl)cc1,-1.3%,-11.4%,?,-93.7*,?,-14.5%
Clc1cc2cccnc2c2ncccc12,0.7%,?,-5.2%,230.0,1.2%,-40.9%
CCC(=O)N(Cc1ccco1)c1nc(-c2ccc(OC)cc2)cs1,-5.6%,-4.5%,-14.3%,-4.9,-6.1%,-30.2%
COc1ccccc1NC(=O)Cn1c(=O)n(CCCCCC(=O)NCc2ccccc2)c(=O)c2sccc21,nt,-3.1%,?,nt,?,0.0%
Cc1ccc(NC(=O)C2CCCN(S(=O)(=O)c3ccc(F)cc3)C2)cc1 (stereo not drawn),nt,?,23.1µM*,nt,16.4µM*,-11.9%
CCOC(=O)C1(CCCc2ccccc2)CCN(Cc2nccn2CC)CC1,1.5%,?,?,-55.1*,?,-25.5%
